Outcome and AC50 data for 18 molecules are collected here from PubChem BioAssay (EPA / NIEHS).

The source made the active and inactive calls. The calls were made as follows: active = hit-call score of the fitted dose curve at least 0.9, where 1 is the maximum; inactive = score below 0.9.

Read-out in this assay: Interferon-gamma inducible Protein 10 (IP10), CXCL10 (gene 3627)
The assay is described as follows: BSK_hDFCGF_IP10: BioMAP Diversity Plus: hDFCGF Assay for Interferon-gamma inducible Protein 10 (IP10) Biomarker Activity (AID 2283053). The following applies: primary human foreskin fibroblasts; actives raise or lower the signal. Summed up:
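Primary foreskin fibroblasts, human; 24 h compound exposure; IP-10 by ELISA; bidirectional fit vs DMSO.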
`CN(C)C(=O)Nc1cccc(C(F)(F)F)c1`: the result was inactive. In the case of `COP(=O)(NC(C)=O)SC` (stereo not drawn), the result was inactive. The same measure, in the same setting: under `CN(C)NC(=O)CCC(=O)O` stands “inactive”; under `C[Si](Cn1cncn1)(c1ccc(F)cc1)c1ccc(F)cc1`, “inactive”.

With `CCCOCC(=Nc1ccc(Cl)cc1C(F)(F)F)n1ccnc1`, the AC50 was 31.1 µM (active).

As for `CC1=NNC(=O)N(/N=C/c2cccnc2)C1`, the outcome was inactive. For the molecule `C#CCC1=C(C)C(OC(=O)C2C(C=C(C)C)C2(C)C)CC1=O` (stereo not drawn), the AC50 is 29.6 µM (active). As for `COP(=O)(OC)C(O)C(Cl)(Cl)Cl` (stereo not drawn), the outcome was inactive.

As for `COP(=O)(OC)SCn1c(=O)oc2cc(Cl)cnc21`, the AC50 is 13 µM (active). For the molecule `CCOP(=S)(Oc1cnc(C(C)(C)C)nc1)OC(C)C` (stereo not drawn), the AC50 was 29.2 µM (active). As for `CNC(=O)ON=C(SC)C(=O)N(C)C`, the outcome was inactive. The same measure, in the same setting: the value for `CNc1cnn(-c2cccc(C(F)(F)F)c2)c(=O)c1Cl` was “inactive”; that for `CC1(C(=O)Nc2ccc(O)c(Cl)c2Cl)CCCCC1` was “inactive”; that for `CN1COCN(Cc2cnc(Cl)s2)C1=N[N+](=O)[O-]` was “inactive”.

For the molecule `CCCCSP(=O)(SCCCC)SCCCC`, the AC50 is 20 µM (active).

As to `CC(C1CC1)C(O)(Cn1cncn1)c1ccc(Cl)cc1` (stereo not drawn), the outcome was inactive.

Regarding `CC[C@H](C)[C@H]1O[C@]2(C=C[C@@H]1C)C[C@@H]1C[C@@H](C/C=C(\C)[C@@H](O[C@H]3C[C@H](OC)[C@@H](O[C@H]4C[C@H](OC)[C@@H](NC)[C@H](C)O4)[C@H](C)O3)[C@@H](C)/C=C/C=C3\CO[C@@H]4[C@H](O)C(C)=C[C@@H](C(=O)O1)[C@]34O)O2`, the AC50 is 4.28 µM (active).

As to `CC(C)=CC1C(C(=O)OCN2C(=O)C3=C(CCCC3)C2=O)C1(C)C` (stereo not drawn), the AC50 was 30.1 µM (active).

As usually defined, the AC50 is the concentration giving half of the maximal activity seen.
